This note sets out measurements from publication PMC7862700, “An all-to-all approach to the identification of sequence-specific readers for epigenetic DNA modifications on cytosine”.

What all share (assay): DAPPL (digital affinity profiling via proximity ligation, sequencing); 10 mM Tris-HCl pH 7.5, 50 mM NaCl, 1 mM DTT, 4% glycerol, room temperature, 30 min; GST-TFs on glutathione beads, 16-mer random dsDNA library, 0.1% formaldehyde crosslink after washing; high values mean tight binding
The target in one experiment is T1, FEV (Homo sapiens, UniProt Q99581 1-238).
T1 sequence: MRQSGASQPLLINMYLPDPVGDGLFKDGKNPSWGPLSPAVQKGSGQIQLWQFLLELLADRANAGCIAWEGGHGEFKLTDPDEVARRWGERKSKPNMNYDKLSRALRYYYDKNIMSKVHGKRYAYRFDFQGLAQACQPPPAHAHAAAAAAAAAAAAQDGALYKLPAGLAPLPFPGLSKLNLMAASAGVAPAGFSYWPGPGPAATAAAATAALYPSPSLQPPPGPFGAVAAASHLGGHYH
As to conditions: protein: recombinant; tags: N-terminal GST; dsDNA, one strand shown. The gist of the method:
(§1)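 Yeast served to express human transcription factors as GST fusions, which were then captured on glutathione beads and labelled with DNA barcodes. Pooled with a tag-only sample, they were incubated with 200 nmole of a 16-mer random double-stranded DNA library for 30 min at room temperature in Tris/NaCl/DTT/glycerol buffer, washed, crosslinked with 0.1% formaldehyde, ligated by proximity, amplified by PCR and sequenced. Dividing each hexamer's read frequency for a factor by its frequency for the tag-only sample gives the binding signal.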

The next experiment deals with ETV5 (Homo sapiens, UniProt P41161 1-510). The settings on record: protein: recombinant; tags: N-terminal GST; dsDNA, one strand shown. The gist of the method: as §1
Chain of ETV5 (P41161 whole entry): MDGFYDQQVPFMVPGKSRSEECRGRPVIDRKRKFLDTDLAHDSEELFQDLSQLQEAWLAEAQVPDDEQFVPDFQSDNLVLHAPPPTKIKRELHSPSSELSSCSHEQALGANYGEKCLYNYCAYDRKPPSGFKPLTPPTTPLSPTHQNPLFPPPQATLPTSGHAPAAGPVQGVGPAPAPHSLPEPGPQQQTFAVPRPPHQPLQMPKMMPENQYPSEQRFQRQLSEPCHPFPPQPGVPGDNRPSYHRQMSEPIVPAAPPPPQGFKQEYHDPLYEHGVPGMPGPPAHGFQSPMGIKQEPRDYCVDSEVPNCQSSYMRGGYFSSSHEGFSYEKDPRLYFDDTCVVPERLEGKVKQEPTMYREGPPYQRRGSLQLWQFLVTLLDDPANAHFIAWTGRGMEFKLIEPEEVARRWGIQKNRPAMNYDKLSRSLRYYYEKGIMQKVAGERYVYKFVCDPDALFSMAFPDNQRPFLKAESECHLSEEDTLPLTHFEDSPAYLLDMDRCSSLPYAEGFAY
Another experiment concerns the target HSF1 (Homo sapiens, UniProt Q00613 1-529). As to conditions: protein: recombinant; tags: N-terminal GST; chain copies: 3; dsDNA, one strand shown. The gist of the method: as §1
The next experiment addresses T2, SPIC (Homo sapiens, UniProt Q8N5J4 1-248).
T2 sequence: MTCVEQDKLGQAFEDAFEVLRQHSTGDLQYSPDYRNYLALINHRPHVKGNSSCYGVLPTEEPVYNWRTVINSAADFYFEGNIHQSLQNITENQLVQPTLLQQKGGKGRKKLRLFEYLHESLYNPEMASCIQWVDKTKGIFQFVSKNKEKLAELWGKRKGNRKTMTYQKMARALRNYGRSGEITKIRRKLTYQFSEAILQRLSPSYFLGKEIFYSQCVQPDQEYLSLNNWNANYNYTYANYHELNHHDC
The settings on record: protein: recombinant; tags: N-terminal GST; dsDNA, one strand shown. The method, boiled down:
as §1

The next experiment concerns the target ELF4 (Homo sapiens, UniProt Q99607 1-663). The settings on record: protein: recombinant; tags: N-terminal GST; dsDNA, one strand shown. The gist of the method:
as §1

Another experiment has as its target T3, ELK4 (Homo sapiens, UniProt P28324-2 1-405).
T3 sequence: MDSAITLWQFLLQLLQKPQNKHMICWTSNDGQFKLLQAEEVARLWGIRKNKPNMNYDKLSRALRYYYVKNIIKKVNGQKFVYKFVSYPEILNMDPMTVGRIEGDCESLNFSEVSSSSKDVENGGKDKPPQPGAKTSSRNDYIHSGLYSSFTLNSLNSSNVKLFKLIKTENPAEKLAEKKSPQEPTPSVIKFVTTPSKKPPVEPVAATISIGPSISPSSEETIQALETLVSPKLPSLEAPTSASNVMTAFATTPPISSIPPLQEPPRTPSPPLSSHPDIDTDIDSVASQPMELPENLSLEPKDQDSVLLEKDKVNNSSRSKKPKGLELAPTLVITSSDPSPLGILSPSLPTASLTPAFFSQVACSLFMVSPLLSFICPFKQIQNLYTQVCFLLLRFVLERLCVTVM
The settings on record: protein: recombinant; tags: N-terminal GST; dsDNA, one strand shown. The method, boiled down: as §1

A further experiment deals with T4, ETV2 (Homo sapiens, UniProt O00321 1-342).
T4 sequence: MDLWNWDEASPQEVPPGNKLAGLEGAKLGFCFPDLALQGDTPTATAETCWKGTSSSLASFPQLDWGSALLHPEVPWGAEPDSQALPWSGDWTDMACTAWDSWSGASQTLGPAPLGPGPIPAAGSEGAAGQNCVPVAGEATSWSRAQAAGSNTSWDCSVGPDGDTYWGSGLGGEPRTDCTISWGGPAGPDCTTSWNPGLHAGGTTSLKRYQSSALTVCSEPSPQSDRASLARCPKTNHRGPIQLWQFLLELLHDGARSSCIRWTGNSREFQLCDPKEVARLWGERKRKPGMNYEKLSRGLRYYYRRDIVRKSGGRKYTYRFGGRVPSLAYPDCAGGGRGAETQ
The settings on record: protein: recombinant; tags: N-terminal GST; dsDNA, one strand shown. The method, boiled down:
as §1

A further experiment deals with T5, ELF3 (Homo sapiens, UniProt P78545 1-371).
T5 sequence: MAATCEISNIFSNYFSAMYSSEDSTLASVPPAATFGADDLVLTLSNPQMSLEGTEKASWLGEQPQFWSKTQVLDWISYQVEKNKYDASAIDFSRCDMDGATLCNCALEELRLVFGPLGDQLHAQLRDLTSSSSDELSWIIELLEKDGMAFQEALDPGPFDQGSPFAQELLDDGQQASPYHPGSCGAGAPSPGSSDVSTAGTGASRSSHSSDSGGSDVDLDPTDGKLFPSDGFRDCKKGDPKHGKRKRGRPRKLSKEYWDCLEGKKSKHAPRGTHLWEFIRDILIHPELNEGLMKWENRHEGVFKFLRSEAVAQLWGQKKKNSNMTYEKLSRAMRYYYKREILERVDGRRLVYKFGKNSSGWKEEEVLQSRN
As to conditions: protein: recombinant; tags: N-terminal GST; dsDNA, one strand shown. The gist of the method: as §1

The next experiment addresses CRX (Homo sapiens, UniProt O43186 1-299). As to conditions: protein: recombinant; tags: N-terminal GST; dsDNA, one strand shown. The method, boiled down: as §1
The next experiment deals with ETV1 (Homo sapiens, UniProt P50549 1-477). The settings on record: protein: recombinant; tags: N-terminal GST; dsDNA, one strand shown. The gist of the method: as §1
Chain of ETV1 (P50549 whole entry): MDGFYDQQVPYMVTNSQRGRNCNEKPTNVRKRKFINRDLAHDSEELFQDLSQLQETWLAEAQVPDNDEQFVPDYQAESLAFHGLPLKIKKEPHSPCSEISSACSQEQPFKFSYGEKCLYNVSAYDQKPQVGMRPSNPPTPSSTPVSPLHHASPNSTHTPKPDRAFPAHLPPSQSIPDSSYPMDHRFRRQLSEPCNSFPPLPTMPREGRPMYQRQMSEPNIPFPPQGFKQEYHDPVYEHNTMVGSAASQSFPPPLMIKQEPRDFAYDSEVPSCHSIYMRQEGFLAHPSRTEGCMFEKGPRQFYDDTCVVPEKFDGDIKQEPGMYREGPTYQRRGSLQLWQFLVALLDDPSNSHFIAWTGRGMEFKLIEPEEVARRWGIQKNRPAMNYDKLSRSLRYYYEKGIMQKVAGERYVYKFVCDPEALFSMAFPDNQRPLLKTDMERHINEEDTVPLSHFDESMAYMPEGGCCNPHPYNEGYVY
The next experiment concerns the target T6, ERF (Homo sapiens, UniProt P50548 1-548).
T6 sequence: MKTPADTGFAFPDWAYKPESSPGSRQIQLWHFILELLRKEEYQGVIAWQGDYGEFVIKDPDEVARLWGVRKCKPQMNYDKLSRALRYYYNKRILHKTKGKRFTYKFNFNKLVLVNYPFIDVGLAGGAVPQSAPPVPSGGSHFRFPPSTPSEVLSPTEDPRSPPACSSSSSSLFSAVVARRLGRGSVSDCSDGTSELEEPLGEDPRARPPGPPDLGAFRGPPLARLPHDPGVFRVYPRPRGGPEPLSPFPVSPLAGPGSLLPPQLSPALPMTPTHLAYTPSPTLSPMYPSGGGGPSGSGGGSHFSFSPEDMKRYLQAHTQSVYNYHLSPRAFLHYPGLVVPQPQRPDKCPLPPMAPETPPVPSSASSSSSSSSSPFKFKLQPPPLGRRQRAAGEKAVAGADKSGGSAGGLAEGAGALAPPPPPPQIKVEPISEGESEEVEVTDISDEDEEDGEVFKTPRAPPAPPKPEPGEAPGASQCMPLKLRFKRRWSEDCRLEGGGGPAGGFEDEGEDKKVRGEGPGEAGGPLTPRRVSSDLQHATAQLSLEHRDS
The settings on record: protein: recombinant; tags: N-terminal GST; dsDNA, one strand shown. The gist of the method:
as §1

Another experiment deals with T7, ETV3L (Homo sapiens, UniProt Q6ZN32 1-361).
T7 sequence: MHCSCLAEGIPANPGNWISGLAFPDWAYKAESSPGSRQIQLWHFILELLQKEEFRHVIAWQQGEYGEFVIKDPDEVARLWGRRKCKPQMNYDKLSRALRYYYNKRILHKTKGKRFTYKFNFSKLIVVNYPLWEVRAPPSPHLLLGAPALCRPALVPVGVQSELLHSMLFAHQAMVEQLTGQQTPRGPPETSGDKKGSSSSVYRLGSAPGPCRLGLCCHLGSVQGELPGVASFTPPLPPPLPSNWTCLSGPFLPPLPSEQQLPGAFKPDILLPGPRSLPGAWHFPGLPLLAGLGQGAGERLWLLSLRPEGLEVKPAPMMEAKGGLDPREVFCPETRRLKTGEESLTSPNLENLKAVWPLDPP
The settings on record: protein: recombinant; tags: N-terminal GST; dsDNA, one strand shown. The gist of the method:
as §1

A further experiment deals with T8, ETS2 (Homo sapiens, UniProt P15036 1-469).
T8 sequence: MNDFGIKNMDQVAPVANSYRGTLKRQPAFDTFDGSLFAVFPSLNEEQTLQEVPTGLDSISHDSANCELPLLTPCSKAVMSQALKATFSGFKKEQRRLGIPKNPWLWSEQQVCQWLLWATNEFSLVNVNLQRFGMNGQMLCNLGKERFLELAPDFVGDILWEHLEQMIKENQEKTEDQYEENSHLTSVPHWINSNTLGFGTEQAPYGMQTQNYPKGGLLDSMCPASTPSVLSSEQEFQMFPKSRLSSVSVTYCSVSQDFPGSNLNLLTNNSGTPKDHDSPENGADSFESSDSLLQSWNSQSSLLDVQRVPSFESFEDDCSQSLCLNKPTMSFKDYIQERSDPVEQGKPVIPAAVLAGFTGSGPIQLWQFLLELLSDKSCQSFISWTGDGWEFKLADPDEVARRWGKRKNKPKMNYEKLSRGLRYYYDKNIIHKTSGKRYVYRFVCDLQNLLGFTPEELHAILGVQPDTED
The settings on record: protein: recombinant; tags: N-terminal GST; dsDNA, one strand shown. The method, boiled down: as §1

The next experiment addresses T9, SPDEF (Homo sapiens, UniProt O95238 1-335).
T9 sequence: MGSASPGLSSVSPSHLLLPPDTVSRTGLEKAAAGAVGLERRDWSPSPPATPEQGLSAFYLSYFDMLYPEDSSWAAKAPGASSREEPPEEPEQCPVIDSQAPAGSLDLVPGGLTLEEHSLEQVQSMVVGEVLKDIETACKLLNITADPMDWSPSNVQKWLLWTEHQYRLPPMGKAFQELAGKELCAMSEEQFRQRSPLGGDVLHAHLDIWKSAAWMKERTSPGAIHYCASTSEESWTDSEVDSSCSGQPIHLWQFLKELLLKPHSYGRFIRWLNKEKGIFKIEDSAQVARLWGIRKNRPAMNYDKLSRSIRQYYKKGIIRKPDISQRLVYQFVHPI
The settings on record: protein: recombinant; tags: N-terminal GST; dsDNA, one strand shown. The method, boiled down: as §1

A further experiment addresses T10, ETV7 (Homo sapiens, UniProt Q9Y603 1-341).
T10 sequence: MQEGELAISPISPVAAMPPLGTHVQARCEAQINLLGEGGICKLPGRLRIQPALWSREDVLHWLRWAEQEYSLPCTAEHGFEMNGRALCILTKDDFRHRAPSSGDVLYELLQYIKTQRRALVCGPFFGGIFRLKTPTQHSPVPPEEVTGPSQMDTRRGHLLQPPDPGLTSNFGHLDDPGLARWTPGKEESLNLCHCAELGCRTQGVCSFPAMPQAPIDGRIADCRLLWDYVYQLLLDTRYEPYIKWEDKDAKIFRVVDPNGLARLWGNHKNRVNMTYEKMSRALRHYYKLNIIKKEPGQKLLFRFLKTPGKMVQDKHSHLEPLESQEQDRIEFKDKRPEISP
The settings on record: protein: recombinant; tags: N-terminal GST; dsDNA, one strand shown. The gist of the method:
as §1

A further experiment addresses T11, ELF5 (Homo sapiens, UniProt Q9UKW6-2 1-255).
T11 sequence: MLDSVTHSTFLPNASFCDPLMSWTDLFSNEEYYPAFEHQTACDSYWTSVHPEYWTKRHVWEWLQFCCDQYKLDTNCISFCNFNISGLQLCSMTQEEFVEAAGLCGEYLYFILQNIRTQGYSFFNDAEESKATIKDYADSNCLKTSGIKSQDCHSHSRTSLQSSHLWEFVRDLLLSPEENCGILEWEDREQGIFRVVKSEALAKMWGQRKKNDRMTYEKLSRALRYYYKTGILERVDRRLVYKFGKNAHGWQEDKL
As to conditions: protein: recombinant; tags: N-terminal GST; dsDNA, one strand shown. The gist of the method: as §1

The target of the next experiment is T12, ETV3 (Homo sapiens, UniProt P41162-2 1-143).
T12 sequence: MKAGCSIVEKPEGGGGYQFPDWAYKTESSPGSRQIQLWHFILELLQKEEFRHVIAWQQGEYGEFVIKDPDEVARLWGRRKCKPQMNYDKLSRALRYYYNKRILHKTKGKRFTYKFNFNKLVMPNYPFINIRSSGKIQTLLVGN
As to conditions: protein: recombinant; tags: N-terminal GST; dsDNA, one strand shown. The method, boiled down: as §1

In the next experiment the target is ETV6 (Homo sapiens, UniProt P41212 1-452). The settings on record: protein: recombinant; tags: N-terminal GST; dsDNA, one strand shown. The gist of the method:
as §1

Chain of CRX (O43186 whole entry): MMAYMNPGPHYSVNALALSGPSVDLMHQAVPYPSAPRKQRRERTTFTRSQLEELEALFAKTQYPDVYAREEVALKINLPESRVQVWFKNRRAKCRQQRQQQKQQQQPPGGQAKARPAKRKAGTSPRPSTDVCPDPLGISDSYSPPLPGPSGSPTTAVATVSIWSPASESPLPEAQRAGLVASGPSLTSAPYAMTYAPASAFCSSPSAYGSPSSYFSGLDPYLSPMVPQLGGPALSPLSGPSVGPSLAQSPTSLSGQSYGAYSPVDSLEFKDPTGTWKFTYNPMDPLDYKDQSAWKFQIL
Chain of ELF4 (Q99607 whole entry): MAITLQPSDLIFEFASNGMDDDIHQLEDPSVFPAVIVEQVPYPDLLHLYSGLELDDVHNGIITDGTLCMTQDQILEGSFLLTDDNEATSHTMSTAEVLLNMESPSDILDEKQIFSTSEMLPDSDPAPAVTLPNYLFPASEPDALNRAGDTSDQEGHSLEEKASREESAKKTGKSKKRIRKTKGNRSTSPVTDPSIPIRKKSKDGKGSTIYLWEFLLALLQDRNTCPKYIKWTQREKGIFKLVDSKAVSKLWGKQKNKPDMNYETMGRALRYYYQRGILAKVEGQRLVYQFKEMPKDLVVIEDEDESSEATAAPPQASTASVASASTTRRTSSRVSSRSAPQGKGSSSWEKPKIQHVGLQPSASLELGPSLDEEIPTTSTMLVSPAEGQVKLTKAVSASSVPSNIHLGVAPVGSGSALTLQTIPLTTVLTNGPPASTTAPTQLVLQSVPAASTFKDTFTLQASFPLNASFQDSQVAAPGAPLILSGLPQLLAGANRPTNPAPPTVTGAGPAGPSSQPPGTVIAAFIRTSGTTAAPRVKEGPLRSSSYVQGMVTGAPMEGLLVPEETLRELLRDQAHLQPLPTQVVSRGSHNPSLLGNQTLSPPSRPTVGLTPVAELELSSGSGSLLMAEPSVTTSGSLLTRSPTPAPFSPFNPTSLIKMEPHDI
Chain of ETV6 (P41212 whole entry): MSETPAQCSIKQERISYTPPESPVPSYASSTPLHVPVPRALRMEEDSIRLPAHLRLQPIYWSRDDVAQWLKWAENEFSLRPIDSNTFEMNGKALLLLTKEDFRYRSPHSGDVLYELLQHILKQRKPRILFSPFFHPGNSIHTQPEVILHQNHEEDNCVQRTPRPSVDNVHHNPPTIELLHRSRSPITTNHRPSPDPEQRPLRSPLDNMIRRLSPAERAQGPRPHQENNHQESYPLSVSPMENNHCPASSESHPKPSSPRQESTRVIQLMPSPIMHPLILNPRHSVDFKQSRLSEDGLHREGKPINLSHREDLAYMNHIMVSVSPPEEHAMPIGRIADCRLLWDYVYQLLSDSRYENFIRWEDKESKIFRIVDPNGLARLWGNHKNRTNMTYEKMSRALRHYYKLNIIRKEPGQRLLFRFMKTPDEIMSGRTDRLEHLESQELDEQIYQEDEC
Chain of HSF1 (Q00613 whole entry): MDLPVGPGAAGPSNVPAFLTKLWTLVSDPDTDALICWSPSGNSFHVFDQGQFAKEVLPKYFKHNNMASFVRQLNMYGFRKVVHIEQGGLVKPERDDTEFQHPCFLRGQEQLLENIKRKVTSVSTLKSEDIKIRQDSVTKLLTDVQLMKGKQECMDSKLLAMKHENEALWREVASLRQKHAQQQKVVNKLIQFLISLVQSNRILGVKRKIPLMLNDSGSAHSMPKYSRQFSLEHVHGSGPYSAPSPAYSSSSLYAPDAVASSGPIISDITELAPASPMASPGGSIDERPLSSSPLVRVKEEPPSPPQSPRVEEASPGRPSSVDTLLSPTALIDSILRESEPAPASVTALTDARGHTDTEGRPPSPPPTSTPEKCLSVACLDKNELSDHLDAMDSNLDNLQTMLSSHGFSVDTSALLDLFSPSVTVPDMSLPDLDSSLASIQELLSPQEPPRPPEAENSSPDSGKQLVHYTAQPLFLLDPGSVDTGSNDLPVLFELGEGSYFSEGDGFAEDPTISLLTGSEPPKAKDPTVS

As to TTCATG, the binding signal with FEV was 1.23 fold enrichment (6-mer frequency, TF over GST control); with ETV5, 1.27 fold enrichment (6-mer frequency, TF over GST control); with HSF1, 1.23 fold enrichment (6-mer frequency, TF over GST control); with SPIC, 1.35 fold enrichment (6-mer frequency, TF over GST control); with ELF4, 1.33 fold enrichment (6-mer frequency, TF over GST control); in the experiment with ELK4, 1.32 fold enrichment (6-mer frequency, TF over GST control). Moreover, the binding signal is 1.26 fold enrichment (6-mer frequency, TF over GST control) with ETV2; 1.27 fold enrichment (6-mer frequency, TF over GST control) with ELF3; 1.16 fold enrichment (6-mer frequency, TF over GST control) with CRX; 1.29 fold enrichment (6-mer frequency, TF over GST control) with ETV1; 1.22 fold enrichment (6-mer frequency, TF over GST control) with ERF; 1.33 fold enrichment (6-mer frequency, TF over GST control) with ETV3L. The binding signal with ETS2 is 1.33 fold enrichment (6-mer frequency, TF over GST control); with SPDEF, 1.27 fold enrichment (6-mer frequency, TF over GST control); in the experiment with ETV7 it was 1.35 fold enrichment (6-mer frequency, TF over GST control); in the experiment with ELF5, 1.28 fold enrichment (6-mer frequency, TF over GST control); in the experiment with ETV3, 1.4 fold enrichment (6-mer frequency, TF over GST control); with ETV6, 1.26 fold enrichment (6-mer frequency, TF over GST control).
